Source: PubChem BioAssay AID904 (National Center for Advancing Translational Sciences (NCATS), 2007)
In all, about 55,000 compounds went through this assay and about 530 (0.96%) were called active. Inconclusive results (about 7%) are left out. Many of the other results were omitted from the sample, so actives are more common in it than they were. A number with no mark means an inactive call. Calls follow the shape of the dose curve; as a rule, active = well fitted cell-killing curve with a large enough effect; inconclusive = small, poorly fitted or top-dose-only effect; inactive = no such curve, though single readings can be large or run the other way.

Assay: qHTS Screen for Compounds that Selectively Target Cancer Cells with p53 Mutations: Cytotoxicity of p53 Null Cells at the Nonpermissive Temperature; also: nearly all actives have a fitted effect of over 50% in size;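 as to activity, negative = cell killing: 0% = DMSO only and -100% = full killing by 100 µM tamoxifen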
Conditions: H1299 p53-null (neo) cells, 39C, ATPlite viability, 24 h; series mostly up to 46.1 µM; activity, negative = cell killing: at the top concentration
Outline: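 ATP-luminescence viability readout (ATPlite, 20 min RT) after 24 hr compound treatment at 39C of H1299-neo or H1299-p53A138V cells; titration up to 46 uM; normalized to DMSO and 100 uM tamoxifen; Hill-fit AC50.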
Potency is read from the fitted curve at half-maximal effect.

SMILES | Potency | activity, negative = cell killing
Cc1ccc(NC(=O)c2sc3nc(N)c(C#N)cc3c2N)cc1 | – | 9.07% [at 1.84 µM]
CCOc1ccc(NC(=O)CN(Cc2ccccc2)S(=O)(=O)c2ccc(Cl)cc2)cc1 | – | -6.25%
Cc1ccc(S(=O)(=O)N2CCN(CC(=O)N/N=C/c3cc([N+](=O)[O-])ccc3Cl)CC2)cc1 | – | 17.1%
CCc1ccccc1N1CC(c2nc3ccccc3n2CCCCOc2ccccc2)CC1=O (centres undefined) | 20 µM (active) | –
O=C(NC1CCN(C(=S)NCc2ccco2)CC1)c1ccc(F)cc1 | – | 5.38%
Cc1ccccc1-c1nc2scc(CCNC(=O)C(=O)Nc3ccc(F)cc3F)n2n1 | – | -1.2%
CCOc1ccc(N(Cc2ccccc2)C(=O)c2nc(S(C)(=O)=O)ncc2Cl)cc1 | 10 µM (active) | –
Cc1ccc(NS(=O)(=O)c2ccc3c(c2)CC(=O)N3)cc1Cl | – | -10.8%
COc1ccc(-c2nnc(SCc3cccnc3)o2)cc1 | – | -29.7%
CCOc1ccc(NC(=O)Cn2cc(C(=O)c3ccc(C)cc3)c(=O)c3cc4c(cc32)OCCO4)cc1 | – | 2.66%
CCCCCCCCC(=O)NCCOc1ccccc1 | – | 25.4%
Cc1ccc2nc(CN3CCN(S(=O)(=O)c4ccc(C)c(C)c4)CC3)oc2c1 | – | -11.2%
CC1CCc2noc(NC(=O)c3ccc([N+](=O)[O-])cc3)c2C1 (centres undefined) | – | 5.3%
Cc1ccc(NC(=O)C(=O)NCc2ccc(/C=N/NC(=O)c3c(C)nc4cc(C)ccn34)o2)cc1 | – | 8.36%
Fc1ccc(Nc2nc(SCc3ccccc3Cl)nc3ccccc23)cc1 | – | -16.2%
COc1cc(Cl)c(C)cc1NC(=O)CCc1nc2cccnc2n1Cc1cccs1 | – | 22.6%
CC(C)NC(=S)N1CCN(C(c2ccccc2)c2ccccc2)CC1 | – | 2.42% [at 1.84 µM]
O=C(CSc1nc2c(c(=O)[nH]1)CN(Cc1ccc(F)cc1)CC2)Nc1ccccc1Cl | – | -2.2%
COc1cc(C(=O)N2CCN(c3ccc(Nc4ccc(C)cc4)nn3)CC2)cc(OC)c1OC | – | 21.3%
O=C(NC1CCCCC1)c1ccc(Cn2c(SCc3ccccc3)nc3cccnc32)cc1 | – | -16.3%
Cc1cccc(-n2c(=O)c3c(c4cc(C)ccc4n3C)n(CC(=O)Nc3ccccc3Cl)c2=O)c1 | – | -3.24%
CCOC(=O)c1ccc(NC(=O)Cn2cc(S(=O)(=O)Cc3ccccc3F)c3ccccc32)cc1 | – | -3.04%
Cc1cc(C)cc(NC(=O)CSc2nc(=O)n(CCN3CCOCC3)c3c2CCC3)c1 | – | 13.2%

SMILES | Potency | activity, negative = cell killing
O=C(CSc1oc(-c2ccc(F)cc2)nc1S(=O)(=O)c1ccc(Br)cc1)NC1CCCCC1 | – | -7.12%
COc1ccc(OCCCn2c(C3CC(=O)N(c4ccc(F)cc4)C3)nc3ccccc32)cc1 (centres undefined) | – | -24.9%
Cc1nn2c(=O)cc(COC(=O)c3ccccc3NC(=O)COc3ccccc3C)nc2s1 | – | -5.99%
CCOc1cccc2c1N[C@@H](c1ccc(C(=O)O)cc1)[C@H]1CC=C[C@@H]21 | – | 2.51%
COc1cccc2c1cc1c(=O)n(CC(=O)N3CCN(c4cccc(Cl)c4)CC3)nc(C)n12 | – | -8.53%
CCc1ccccc1NC(=O)Cn1c(=O)n(-c2cccc(C)c2)c(=O)c2c1c1cc(OC)ccc1n2C | – | 17.9%
O=C(CN1C(=O)CCn2nc(-c3ccccc3)cc21)NCc1ccccc1 | – | -23.9%
CCOC(=O)c1ccc(NC(=O)Cn2c(=O)cc(C)c3c(C)nn(-c4cccc(F)c4)c32)cc1 | – | -0.639%
Cc1ccc(C(=O)Nc2ccc3[nH]c(=O)c(=O)[nH]c3c2)cc1 | – | 16.2%
CCOc1ccc(NC(=O)c2cnn(-c3ccccc3)c2-n2cccc2)cc1 | – | 59.1%
CN(Cc1ccccc1)C(=O)COC(=O)c1ccccc1Nc1ccccc1 | – | -8.55% [at 1.84 µM]
CCOc1ccc(CNC(=O)C2CCN(c3nnc(-n4cccc4CNc4ccc(C)cc4)s3)CC2)cc1OC | – | -31.7%
CC(C)(C)NC(=O)CSc1nc(-c2ccc(F)cc2)cc(C(F)(F)F)n1 | – | 20.5%
COc1ccccc1OCC(=O)Nc1nnc2n1CCS2 | – | 17%
Cc1ccc(NC(=O)c2nc(S(=O)(=O)Cc3cccc(C)c3)ncc2Cl)cc1 | 22.4 µM (active) | –
Cc1ccc(Nc2c(-c3ccc(C)cc3)nc3cnccn23)cc1 | – | 44.7%
CNc1ccc(NC(C)=O)cc1[N+](=O)[O-] | – | -11.3% [at 1.84 µM]
Cc1ccc(Nc2c(-c3ccc(C)s3)nc3ccccn23)cc1 | – | -7.56%
Cc1ccc(CCNC(=O)c2ccc(CS(=O)(=O)Cc3cccc(C)c3)o2)cc1 | – | 14.9%
Cc1ccc(Nc2nnc(-c3ccc(C)c(S(=O)(=O)N4CCCCC4)c3)c3ccccc23)cc1 | – | 4.35%
CCCCN(CCCNC(=O)c1cc(Nc2ccccc2OC)nc2ccccc12)c1ccccc1 | – | -2.39%
COc1ccccc1-c1cc(C(F)(F)F)nc(S(=O)(=O)CCCC(=O)Nc2cc(C)ccc2O)n1 | 22.4 µM (active) | –
Cc1ccn2c(Nc3ccc4c(c3)OCCO4)c(-c3ccc(C)s3)nc2c1 | 10 µM (active) | –

SMILES | Potency | activity, negative = cell killing
O=C(CNS(=O)(=O)c1cccs1)N1CCN(c2ccccc2Cl)CC1 | – | -5.35%
O=C(N/N=C/c1cccc([N+](=O)[O-])c1)C1CC(=O)N(c2ccc(Br)cc2)C1 (centres undefined) | – | 32.2%
CC(=O)Nc1ccc(S(=O)(=O)N2CCN(c3ccc([N+](=O)[O-])c(NCCN4CCOCC4)c3)CC2)cc1 | – | 12.1%
Cc1ccc(CNC(=O)CCc2c(C)nc3c(c(C)nn3-c3ccccc3)c2C)cc1 | – | -14.7%
CCSc1ncc(Cl)c(C(=O)Nc2cc(C)ccc2C)n1 | – | -0.257%
Cc1cc(C)c(/C=C/c2onc(C)c2S(=O)(=O)N2CCC(C(=O)Nc3ccc(Cl)cc3C)CC2)c(C)c1 | – | -11.9%
COc1ccc(Nc2cc(C(=O)NCCCN(C)c3ccccc3)c3ccccc3n2)c(OC)c1 | – | 31.5%
Cc1ccc(-c2nc(S(=O)(=O)c3ccc(C)cc3)c(N3CCCCCC3)o2)cc1 | – | 3.17%
CC(C)c1ccc(NC(=O)c2ccc3c(O)c(S(=O)(=O)c4ccccc4)c(=O)[nH]c3c2)cc1 | 7.94 µM (active) | –
COc1ccc(NC(=O)CC2C(=O)OCC3CCCCN32)cc1Cl (centres undefined) | – | 14% [at 1.84 µM]
Cc1nn(-c2ccccc2)c(Cl)c1/C=C/C(=O)c1ccc(O)cc1 | – | 23.1%
COCCN(Cc1ccco1)C(=O)Cn1ncc2c([nH]c3ccccc32)c1=O | – | -13.3%
Nc1nnc(SCC(=O)Nc2ccc3nc(SCC(=O)Nc4ccccc4)sc3c2)s1 | – | -13.2%
COc1ccc(-c2c3c(=O)n(C)c(=O)n(C)c3c3c(C)nc4ccccc4n23)cc1 | – | -10.8%
COc1ccc2c(c1)c(N1CCCC1=O)c(C(=O)Nc1ccccc1C(F)(F)F)n2C | – | -2.55%
CC(C)S(=O)(=O)c1oc(-c2ccc(F)cc2)nc1S(=O)(=O)c1ccc(F)cc1 | 12.6 µM (active) | –
O=S(=O)(NN=C1CCCCCCC1)c1ccc(Br)cc1 | – | -8.87%
Cc1cc(C)c(NC(=O)c2oc3ccccc3c2COc2ccccc2)c(C)c1 | – | 16.4%
Cc1cc2n(n1)C(c1cc(C(C)(C)C)c(O)cc1O)Nc1ccccc1-2 (centres undefined) | – | -1.76%
O=C(Nc1ccc2c(c1)OCO2)c1cc(-c2cccc(Cl)c2)on1 | – | -4.53%
CCC1CCCCN1C(=S)Nc1ccc(SC(F)F)cc1 (centres undefined) | – | -0.151%
CCC(C(=O)Nc1cccc(-c2nc3cccnc3s2)c1C)c1ccccc1 (centres undefined) | – | 6.12%
CCCn1c(SCC(=O)Nc2ccc(C)c(S(=O)(=O)N3CCOCC3)c2)n[nH]c1=O | – | 11.9%
